# Laboratory results taken from PubChem BioAssay (NCATS).
# Inconclusive results are not listed. Where a call stands in place of a potency, no number is given. Unmarked numbers belong to inactive results. Activity calls are given as the source filed them. The call rests on the fitted dose curve; in most records, active means well fitted inhibition curve with a large enough effect; inconclusive means small, poorly fitted or top-dose-only effect, or effect the other way; inactive means flat fitted curve, though single readings scatter.
# Assay: qHTS for Inhibitors of Plasmodium falciparum (GB4) proliferation (AID 504315); further: nearly all actives have a fitted effect of over 50% in size
# Details: P. falciparum GB4 in erythrocytes, SYBR Green DNA, 72 h; series mostly up to 6.7 µM
# Method in brief: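 Erythrocytes infected with P. falciparum line (0.3% parasitemia, 2.5% hematocrit final) incubated with compounds 72 h at 37 °C, 5% CO2; SYBR Green lysis buffer added, fluorescence read next day. Normalized to 0.29 uM artemisinin and DMSO.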
# Potency means the concentration at half of the fitted maximal effect.
row,SMILES,Potency
1,COc1ccc(C=CNC(=O)Cc2ccc(OC)c(OC)c2)cc1,inactive
2,C=CC1=C2C=C(C3CC3)N(CC(C)C)C=C2C(=O)C(C)(OC(=O)c2ccco2)C1=O (stereo not given),inactive
3,COC(=O)[C@H](Cc1ccccc1)NC(=O)O[C@H]1C(=O)c2ccc(OC)cc2O[C@@H]1c1ccc2c(c1)OCO2,inactive
4,N#CCCCS(=O)(=O)c1nnnn1-c1ccccc1,inactive
5,COc1cc2c(c(OC)c1OC)C1(c3ccccc3)CCCCCC1[C@@H]2NC(=O)C(F)(F)F (stereo not given in full),inactive
6,CCO[C@@H]1C[C@@]1(C=C[C@@H](C)[C@H](OC)c1ccccc1Br)C(=O)OC,inactive
7,COC(=O)CC=C[C@@H](C)[C@@H](COc1ccccc1Br)OC,inactive
8,C=CC[C@@H]1C=CC(ON=CC[C@@H]2C=C[C@@H](OC(C)=O)[C@@H](COC(C)=O)O2)[C@H](CO)O1 (stereo not given in full),inactive
9,C[C@@H]1CC[C@H]2C(=O)N(Cc3cccc([N+](=O)[O-])c3)C[C@@H](O)CN2[C@@H]1c1cccc(Br)c1,inactive
10,CC[C@H]1OC(c2ccccc2)[C@H](C)[C@H]2O[C@@H]2[C@@H]1C(=O)OC (stereo not given in full),inactive
11,CCN1C(=O)N[C@@H](c2ccccc2)[C@@H](C(=O)OC)[C@H]1C,inactive
12,C[C@H]1COC(=O)[C@H](Cc2ccccc2)NC(=O)[C@@H](C)COC(=O)[C@H](Cc2ccccc2)NC1=O,inactive
13,COC(=O)C[C@H]1c2ccccc2[C@@H]2C(=C[C@@H](C)[C@H]3C(=O)N(c4ccccc4)C(=O)[C@H]32)N1C(=O)OC,inactive
14,CCN1C(=NCc2cc(OC)c(OC)c(OC)c2)N[C@@H](c2ccccc2)[C@H](C(=O)OC)[C@H]1C,inactive
15,COc1ccc([C@]23Cc4cc(C#N)ccc4[C@H](O2)C2=C(CC4(CCCCC4)OC2=O)O3)cc1,inactive
16,COC(=O)C1=C(C)C(=O)[C@]2(O)c3ccccc3N(C)[C@]12C,inactive
17,C[C@H]1Cc2c(-c3ccccc3)nc3c(c2CO1)CN(S(=O)(=O)c1ccc2c(c1)OCCN2C)CC3,inactive
18,CC#CCN1C(=O)NC(c2ccccc2)C(C#N)=C1C (stereo not given),inactive
19,CCCCCCN1C(=O)CC[C@@]23C1=NC(C(=O)OC)=C(C(=O)OC)[C@@H]2N(Cc1ccccc1)c1ccccc13,inactive
20,COC1=C[C@H](C(=O)NCc2ccc(Br)cc2)C(C)C(c2ccccc2)CC1=O (stereo not given in full),inactive

row,SMILES,Potency
1,CC(=O)OC[C@H]1O[C@H](C#Cc2ccccc2)C=C[C@@H]1OC(C)=O,inactive
2,COC(=O)N1[C@H]2CC[C@@]3(C)C=C(C)O[C@]1(C)C3c1ccccc12,inactive
3,CCCC[C@@H]1CN2[C@@H](CC[C@H](C)[C@@H]2c2ccc(Br)cc2)C(=O)O1,inactive
4,CCCCS(=O)(=O)N1C2=NC3=C(C(=O)N(CCOC)C3=O)C3N(C)c4ccccc4[C@]23C[C@H]1CO (stereo not given in full),inactive
5,CC(=O)C1=C(C)N(Cc2ccccc2)C(=O)NC1c1cccs1 (stereo not given),inactive
6,COc1cc2c(cc1OC)[C@@H]1O[C@](CCCCN3C(=O)c4ccccc4C3=O)(C2)Oc2c1c(=O)oc1ccccc21,1690 nM (active)
7,O=C1C=C(c2ccccc2)CCC1,inactive
8,O=C(NN=C1C[C@@H](O)[C@H](O)[C@H]2[C@@H]3C(=O)N(Cc4ccc5c(c4)OCO5)C(=O)[C@@H]3CC[C@H]12)OCc1ccccc1,inactive
9,O=C1[C@H]2[C@@H]3[C@@H](O)[C@H](O)CC(=NOCc4ccccc4)[C@H]3CC[C@H]2C(=O)N1C1CCCCC1,inactive
10,COc1cc2c(cc1OC)CSC1C(=O)N(C)C(SC2)C(=O)N1C,inactive
11,O=C1[C@H]2[C@@H]3[C@@H](O)[C@H](O)CC(=NOCc4ccccc4)[C@H]3CC[C@H]2C(=O)N1Cc1ccc2c(c1)OCO2,inactive
12,COC(=O)N[C@@H](c1ccco1)[C@]1(C(C)=O)CCCC1=O,inactive
13,COC(=O)CCC(=O)OC1(C)C(=O)C=C2C=C(C3CC3)N(Cc3ccc(OC)cc3)C=C2C1=O (stereo not given),inactive
14,CCN1C(=NCCc2ccccn2)NC(c2cccc(C(F)(F)F)c2)C(C(=O)OC)=C1C (stereo not given),301 nM (active)
15,COC(=O)[C@H](COC(C)(C)C)NC(=O)O[C@@H]1C(=O)c2cc(OC)ccc2O[C@H]1c1cccc(OC)c1,inactive
16,C=C(C)C(=O)C=Cc1ccc(Br)cc1,inactive
17,CCCCn1c(C)cc2c(c1=O)[C@H]1O[C@](c3ccsc3)(Cc3cc(OC)c(OC)cc31)O2,inactive
18,CCCCc1nc2c(c3c1C[C@H](C)OC3)CN(C(=O)c1cccnc1)CC2,inactive
19,O=C1OCCC=C1C(O)CCc1ccccc1 (stereo not given),inactive
20,COC1=CC2C(=O)C(C1=O)[C@H](c1ccccc1)[C@H]2C (stereo not given in full),inactive
